Laboratory results: the OligoGym collection

The sequences below were run against PAFAH1B2 (assay: pooled miR-30 sensor sort-seq; sequence = guide strand). Conditions: shRNA.
Further: reference of the scale not given here.

In order of falling sensor-assay potency score (higher = more potent):
1. ATTTAAACAACAATCTTCCTTG  0.529
2. TTACAGTCCAAAACAAATCTGT  0.236
3. TTTCGTGGTTATTTGTTCCTAC  0.14
4. TGTGCTGAGACATCCATCGGTC  -0.024
5. TTAGTCTCCACAAAACATGTCT  -0.124
6. TTCTTCTGCTGTATTTTCGTGG  -0.326
7. TACCCAGACAACAATGACCTTA  -0.359
8. TAATATTCTCCAGTTCTCCATT  -1.1
9. TTGCTGCATTAACTGCACCATG  -1.37

The sequences below were run against PAG1 in the same assay as above. Conditions: shRNA.

In order of rising sensor-assay potency score (higher = more potent):
1. TTGCAAAATAATGACAACCAAC  -1.68
2. TTTTTGTTTCTGTCCACCGAGG  -1.07
3. TTTTCTTTTCTATATAGCGTTT  -1.01
4. TTGTTTTTGATAACTACCTTTC  -0.868
5. TTCTTGTGTAGTTATCTGCCTA  -0.676
6. TACATAATAGAACATATCCTAA  -0.651
7. TAAACTGTAGCATTAGCTCAAG  -0.488
8. TTTTTTGTTTCTGTCCACCGAG  -0.11
9. TTACTGATGAGTACATAGCTGA  -0.0368
10. TAATATTTGAAAACTCTTGGGG  0.247
11. TAAATTTCACATAACCTGCTAT  0.485
12. TTAAACTGTAGCATTAGCTCAA  0.54

The sequences below were run against PALB2 in the same assay as above. Conditions: shRNA.

In order of falling sensor-assay potency score (higher = more potent):
1. TTTGCTACTGATTTCTTCCTGT  0.661
2. TTCTTGAACTTGGTTGTCCTGT  0.276
3. TAAATTTTTACTTGCATCCTTA  0.122
4. TTTGTATAGGTAATCCTCCTGG  0.029
5. TTGTTCTAACATAATATTCTGC  -0.275
6. TACAGCATCACACCCACGCTGA  -0.615
7. TTGAATAAATAATTTTTCGTGC  -0.674
8. TTAGGAATGTATCAACACCTTT  -0.84
9. TTCCTGTGTATCTTCTACCAGG  -0.953
10. TACATGGCTCTTTACAACCGGC  -0.961
11. TAACATAATATTCTGCAGGAAA  -1.13
12. TATAGCTTTATTTACAAGGAGG  -1.15

These sequences were tested against PALM2-AKAP2 in the same assay as above. Conditions: shRNA.

In order of rising sensor-assay potency score (higher = more potent):
1. TTGATTTGCTTGTAACATGTTT  -0.674
2. TTGAATGGCATTCTGCACCAGG  -0.555
3. TTGACAGATCTTGAGAACTGAT  -0.51
4. TTAGTCAGTGGCTTGTCTGAGT  0.113
5. TTTCTCATGCTCGTCATCCTCA  0.127
6. TTGTTCTTTCTCATGCTCGTCA  0.379
7. TTGAACAGGAGAAGACACCTGA  1.01
